From PubChem BioAssay (NCATS)
Records with an inconclusive call do not appear. Unmarked numbers belong to inactive results. Calls of active or inactive are those of the source. Calls come from the whole dose curve; as a rule, active = well fitted inhibition curve with a large enough effect; inconclusive = small, poorly fitted or top-dose-only effect; inactive = flat fitted curve, though single readings scatter. Bridge positions count the residues as written; N and C are the ends. Square brackets hold non-standard residues; d marks the D form. Peptide text beside a SMILES is read from it. * marks the point of attachment. Ileψ(thiazoline)Cys = CC[C@H](C)[C@H](N)C1=N[C@H](C(=O)*)CS1; d(aIle) = CC[C@H](C)[C@@H](N)C(=O)O; dOrn = NCCC[C@@H](N)C(=O)O

tested on: ATS189; assay: qHTS profiling for inhibitors of Plasmodium falciparum proliferation (AID 504749); note: nearly all actives have a fitted effect of over 60% in size;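 for activity, negative = inhibition: 0% = DMSO vehicle and full inhibition = artemisinin control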; conditions: P. falciparum in erythrocytes, SYBR Green DNA, 72 h; series mostly up to 12.8 µM; activity, negative = inhibition: at the top concentration
Procedure, shortened: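 SYBR Green fluorescence (ex 485 nm, em 535 nm) reports parasite DNA after 72 h compound exposure of infected red cells at 0.3% parasitemia, 2.5% hematocrit; signal normalized to 0.29 uM artemisinin and vehicle wells.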
Potency is the fitted concentration of half-maximal effect.

SMILES | activity, negative = inhibition [%] | Potency
C[C@@H]1C[C@H]2[C@@H]3C[C@H](F)C4=CC(=O)C=C[C@@]4(C)[C@]3(F)[C@H](O)C[C@]2(C)[C@@]1(O)C(=O)CO | 6.08 | –
C[C@H](O)Cn1cnc2c1c(=O)n(C)c(=O)n2C | 0.651 | –
CCCCC[C@H](O)/C=C\[C@@H]1[C@H](O)CC(=O)[C@@H]1CCCCCCC(=O)O | -27.2 | –
CC(=C(CCOP(=O)(O)O)SC(=O)c1ccccc1)N(C=O)Cc1cnc(C)nc1N | 0.249 | –
NC[C@@H]1O[C@@H](O[C@H]2[C@H](O)[C@H](O[C@@H]3O[C@H](CO)[C@@H](O)[C@H](N)[C@@H]3O)[C@@H](N)C[C@H]2N)[C@H](N)C[C@@H]1O | 0.883 | –
CCc1c(C)[nH]c2c1C(=O)[C@H](CN1CCOCC1)CC2 | 4.82 | –
CC[C@H](C)[C@H](N)C1=N[C@H](C(=O)N[C@@H](CC(C)C)C(=O)N[C@@H](CCC(=O)O)C(=O)N[C@@H](C(=O)N[C@H]2CCCCNC(=O)[C@@H](CC(N)=O)NC(=O)[C@@H](CC(=O)O)NC(=O)[C@@H](Cc3cnc[nH]3)NC(=O)[C@@H](Cc3ccccc3)NC(=O)[C@@H]([C@@H](C)CC)NC(=O)[C@@H](CCCN)NC2=O)[C@@H](C)CC)CS1 ({Ileψ(thiazoline)Cys}-LE[d(aIle)]K[dOrn][d(aIle)][dF][dH][dD][dN]; lactam 4-C) | 5.89 | –
O=C(N/N=C\c1ccc([N+](=O)[O-])o1)c1ccc(O)cc1 | – | 3.16 µM (active)
C[C@@H](CNC1CCCCC1)OC(=O)c1ccccc1 | – | 3.16 µM (active)
CCOC(=O)O[C@@H](C)OC(=O)[C@@H]1N2C(=O)[C@@H](NC(=O)[C@@H](N)c3ccccc3)[C@H]2SC1(C)C | 9.3 | –
Cc1ccsc1/C=C\C1=NCCCN1C | 2.45 | –
O=C(O)COCCN1CCN([C@@H](c2ccccc2)c2ccc(Cl)cc2)CC1 | -15.3 | –
C#C[C@]1(O)CC[C@@H]2[C@H]3CCC4=CCCC[C@@H]4[C@@H]3CC[C@@]21C | -4.13 | –
CC1(C)[C@@H](OC(=O)CCC(=O)O)CC[C@@]2(C)[C@H]1CC[C@@]1(C)[C@H]2C(=O)C=C2[C@H]3C[C@](C)(C(=O)O)CC[C@]3(C)CC[C@@]21C | 2.28 | –
C[C@H](CCC(=O)O)[C@H]1CC[C@@H]2[C@@H]3[C@@H](O)C[C@H]4C[C@@H](O)CC[C@@]4(C)[C@H]3CC[C@@]21C | -2.39 | –
